Screening results as filed in PubChem BioAssay.
Compounds with a hit are over-represented: about 6.7% of the library has one in this group of screens.
C diff HTS: C. difficile growth inhibition. Clostridium difficile clinical isolate growth, OD600, 24 h; stronger effect = lower value. growth activity, negative = inhibition, % at 16 µg/mL (by protocol). hit rate 0.25% among 86,000. AID 1259249;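 active means mean growth activity at or below -80% and every replicate also at or below -80%; inconclusive means mean at or below -80% but some replicate above -80%; inactive means mean growth activity above -80%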;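 further: 0% = DMSO wells and -100% = levofloxacin 16 µg/mL wells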
T cruzi growth-1: T. cruzi proliferation inhibition; T. cruzi beta-gal in NIH3T3, GalScreen luminescence, 90 h; inhibition, % at 8.34 µM; hit rate 5.9% among 77,000;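 active means mean inhibition above about 93%, with at least 55% of replicates each passing it, limit read from the data, passing the limit was not always enough; inconclusive means only one of those two conditions holds; inactive means neither condition holds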
Pf Dd2 inh: inhibitors of Plasmodium falciparum Dd2 growth. activity change, % at 10 µM. P. falciparum Dd2 growth, SYBR Green, 72 h; stronger effect = lower value. AID 1159554. hit rate 2.3% among 94,000; in the data active means activity change below about -80%; inconclusive means no clear call, values can overlap the other calls
T cruzi growth-2: Trypanosoma cruzi proliferation inhibition. T. cruzi beta-gal in NIH3T3, GalScreen luminescence, 90 h. inhibition, % at 8.35 µM. AID 651739. shares compounds with T cruzi growth-1. hit rate 72% among 5,600;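 active means mean replicate inhibition above about 95% and at least 55% of replicates individually reaching it, limit read from the data; inconclusive means only one of the two criteria is met; inactive means neither criterion is met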
T cruzi growth-3: inhibitors of T. cruzi proliferation; hit rate 21% among 5,600; shares compounds with T cruzi growth-1; inhibition, % at 2.09 µM; AID 651740; T. cruzi beta-gal in NIH3T3, GalScreen luminescence, 90 h;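 active means mean inhibition above about 95%, with at least 55% of replicates also reaching it, limit read from the data; inconclusive means meets just one of the two conditions; inactive means meets neither condition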;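 further: plate controls were neutral control median for no effect and positive control median for full effect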
NIH3T3 tox: NIH/3T3 (mouse) viability loss; hit rate 14% among 5,600; AID 651742; cytotoxicity (signal decrease), % at 8.35 µM; shares compounds with T cruzi growth-1; NIH/3T3 viability, CellTiter-Glo ATP luminescence, 90 h;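 active means mean signal decrease across replicates above about 35% based on untreated-well scatter, with enough replicates individually passing, limit read from the data; inconclusive means no rule stated though some were filed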;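 further: 0% = median of neutral control wells and 100% = median of positive control wells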
NIH3T3 tox 2: NIH/3T3 (mouse) viability loss | shares compounds with T cruzi growth-1 | AID 651744 | NIH/3T3 viability, CellTiter-Glo ATP luminescence, 90 h | inhibition, % at 24.9 µM | hit rate 56% among 5,600;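 active means mean loss of cell viability signal at or above a set limit, and enough replicates individually reaching it; inconclusive means meets only the mean limit or only the replicate share; inactive means meets neither condition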;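 further: 0% = median of neutral control wells and 100% = median of positive control wells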
The depositor's hits bear a star; u = inconclusive; x = not tested or not shown.

SMILES	C diff HTS	T cruzi growth-1	Pf Dd2 inh	T cruzi growth-2	T cruzi growth-3	NIH3T3 tox	NIH3T3 tox 2
COc1ccc(-c2ccc3n(c2=O)C[C@@H]2[C@@H](CO)[C@H](C(=O)N(C)C)N(CC4CC4)[C@H]32)cc1	10	103*	-3	22	9	-3	19
O=C(C[C@H]1CC[C@H]2[C@@H](COC[C@H](O)CN2Cc2cc(F)ccc2F)O1)N1CCc2ccccc2C1	-4	98*	-37	79	0	-8	16
CC(C)CC#Cc1ccc2c(c1)O[C@H](CN(C)C(=O)c1cccc(F)c1)[C@@H](C)CN([C@H](C)CO)S2(=O)=O	6	120*	-41	109*	84	4	105*
C[C@H](O)C#Cc1cnc2c(c1)C(=O)N([C@H](C)CO)C[C@@H](C)[C@H](CN(C)Cc1ccccn1)O2	0	1	5	x	x	x	x
Cn1cnc(CCNC(=O)C[C@@H]2CC[C@H]3[C@@H](COC[C@@H](O)CN3C(=O)Nc3ccccc3)O2)c1	1	-15	5	x	x	x	x
C[C@H]1CN([C@@H](C)CO)C(=O)c2cccc(NC(=O)c3nc4ccccc4s3)c2O[C@@H]1CN(C)S(=O)(=O)c1ccc(Cl)cc1	1	64	-60	x	x	x	x
Cc1noc(C)c1NC(=O)N(C)C[C@H]1Oc2ccc(N(C)C)cc2C(=O)N([C@H](C)CO)C[C@@H]1C	7	73	-76	x	x	x	x
COc1ccccc1NC(=O)N1CC(=O)N2[C@H](CO)[C@H](c3ccc(C#Cc4ccc(F)cc4)cc3)[C@@H]2C1	1	x	-10	x	x	x	x
Cc1ccc(S(=O)(=O)N(C)C[C@@H]2OCCCC[C@@H](C)Oc3ccc(NC(=O)NC(C)C)cc3C(=O)N([C@H](C)CO)C[C@@H]2C)cc1	8	-36	-73	x	x	x	x
Cc1ccc(S(=O)(=O)N(C)C[C@H]2OCCCC[C@@H](C)Oc3ccc(NC(=O)c4ccccc4)cc3C(=O)N([C@@H](C)CO)C[C@H]2C)cc1	x	11	-65	x	x	x	x
COc1ccc2c3c(n(C)c2c1)[C@H](CO)N(C(=O)Nc1cccc(F)c1)CC31CCN(C)CC1	x	x	31	x	x	x	x
C[C@@H]1CN([C@H](C)CO)C(=O)c2cccc(NC(=O)c3ccncc3)c2O[C@H]1CN(C)Cc1ccc(C(=O)Nc2ccccc2N)cc1	-5	100*	-78	107*	91	3	25
COc1ccc(S(=O)(=O)N(C)C[C@H]2OCCCC[C@H](C)Oc3ccc(NC(=O)c4ccncc4)cc3C(=O)N([C@H](C)CO)C[C@@H]2C)cc1	-2	27	2	x	x	x	x
C[C@@H]1CCCCO[C@@H](CN(C)Cc2ccc(C(F)(F)F)cc2)[C@H](C)CN([C@H](C)CO)C(=O)c2cc(NC(=O)C3CCCCC3)ccc2O1	-1	118*	-50	89	104*	22	17
C/C=C/c1ccc([C@@H]2[C@H]3CN(C(=O)Nc4ccc(F)cc4)CCCCN3[C@H]2CO)cc1	31	u	-11	112*	74	33	106*
COc1ccc(S(=O)(=O)Nc2cccc3c2O[C@@H](CN(C)Cc2ccc(C(=O)O)cc2)[C@H](C)CN([C@@H](C)CO)C3=O)cc1	-3	105*	-6	2	11	-10	-8
C[C@@H]1CCCCO[C@@H](CN(C)CC2CCCCC2)[C@@H](C)CN([C@H](C)CO)C(=O)c2cc(N(C)C)ccc2O1	2	77	22	x	x	x	x
C[C@@H]1CCCCO[C@H](CN(C)C(=O)Nc2ccc3c(c2)OCO3)[C@H](C)CN([C@H](C)CO)C(=O)c2cc(NC(=O)CCCN(C)C)ccc2O1	3	104*	-54	6	2	-1	8
N#C[C@@H]1[C@@H](c2ccc(-c3ccc(F)cc3)cc2)[C@H](CO)N1c1nc(-c2ccccc2)cs1	6	103*	4	107*	71	11	25
CO[C@H]1CN(C)C(=O)c2cc(NC(=O)Nc3cccc(Cl)c3)ccc2OC[C@@H](C)NC[C@H]1C	x	23	-56	x	x	x	x
COc1ccc2c3c([nH]c2c1)[C@H](CO)N(C)CC31CCN(S(=O)(=O)c2ccc(C)cc2)CC1	-4	x	-23	x	x	x	x
CCCNC(=O)Nc1ccc2c(c1)C(=O)N(C)[C@@H]1CC[C@H](CC(=O)OC)O[C@@H]1CO2	-1	19	0	x	x	x	x
COc1cccc(NC(=O)N(C)C[C@@H]2Oc3cc(C#CC4(O)CCCC4)ccc3S(=O)(=O)N([C@H](C)CO)C[C@@H]2C)c1	6	x	-15	x	x	x	x
Cc1noc(C)c1S(=O)(=O)Nc1ccc2c(c1)C(=O)N([C@H](C)CO)C[C@H](C)[C@@H](CN(C)C(=O)Nc1ccccc1)OCCCC[C@H](C)O2	-3	20	3	x	x	x	x
C[C@H]1CN([C@@H](C)CO)C(=O)c2cccc(NC(=O)NC3CCCCC3)c2O[C@H]1CN(C)Cc1ccc(C(F)(F)F)cc1	-7	4	26	x	x	x	x
SMILES	C diff HTS	T cruzi growth-1	Pf Dd2 inh	T cruzi growth-2	T cruzi growth-3	NIH3T3 tox	NIH3T3 tox 2
O=C(C[C@@H]1CC[C@H]2[C@@H](COC[C@H](O)CN2Cc2ccc3c(c2)OCO3)O1)Nc1ccc(-c2ccccc2)cc1	84	u	-50	103*	78	-15	92*
O=C(c1cccc(F)c1)N1CCCCN2[C@H](C1)[C@@H](c1ccc(-c3ccccc3)cc1)[C@@H]2CO	9	62	21	x	x	x	x
Cc1ccccc1S(=O)(=O)N1C[C@@H](O)COC[C@H]2O[C@H](CC(=O)N3CCN(C)CC3)CC[C@@H]21	-6	63	x	x	x	x	x
C/C=C/c1ccc2c(c1)O[C@H](CN(C)Cc1ccncc1)[C@H](C)CN([C@H](C)CO)S2(=O)=O	-1	71	3	x	x	x	x
C[C@@H]1CCCCO[C@H](CN(C)C(=O)CCCN(C)C)[C@H](C)CN([C@@H](C)CO)C(=O)c2cc(NC(=O)C3CCCCC3)ccc2O1	1	6	39	x	x	x	x
CCC(=O)N1CC2(C1)[C@H](c1ccc(-c3ccccc3)cc1)[C@H](CO)N2C(C)=O	-9	x	-12	x	x	x	x
O=C(c1cccc(F)c1)N1CC2(C1)[C@@H](c1ccccc1)[C@@H](CO)N2Cc1ccccn1	-1	x	18	x	x	x	x
C[C@H]1CN([C@@H](C)CO)C(=O)c2cc(NC(=O)NC3CCCCC3)ccc2O[C@@H]1CN(C)Cc1ccc2c(c1)OCO2	-2	-23	-12	x	x	x	x
COCc1cn(CC[C@H]2CC[C@@H](NC(=O)Nc3ccc(F)cc3)[C@H](CO)O2)nn1	-2	31	1	x	x	x	x
CCCC(=O)Nc1ccc2c(c1)C(=O)N(C)[C@H]1CC[C@H](CC(=O)NCCOC)O[C@@H]1CO2	-4	-12	11	x	x	x	x
